Measurements published in the supplement of paper PMC7695840.
Structures can show the parent of a compound that is named as a salt.

Assays:
[1] = tested on: Staphylococcus aureus MW2 delta-mecA (mecA-); assay: normalized GFP fluorescence (growth of mecA- strain) (fraction of control range); higher = more growth of mecA- strain; details: compound concentration: 150 uM; cefoxitin: subinhibitory; fluorescent label: GFP
In short: (§1)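 Two pre-induced S. aureus MW2 strains, one with the gene labeled by DsRed and one lacking it labeled by GFP, were mixed 1:1 in LB with a subinhibitory antibiotic dose set daily. The mix went at 5 µL/well onto 150 μM compound (1.5% DMSO) in 1536-well plates, single replicate, and grew unshaken 20 h at 37 °C, 90% humidity. DsRed (540/590) and GFP (485/520) values were scaled per plate between single-strain control medians, and plates with high untreated ratios or rows with DsRed/GFP >10 were left out.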

[2] = tested on: Staphylococcus aureus MW2 (mecA+); assay: normalized DsRed fluorescence (growth of mecA+ strain) (fraction of control range); higher = more growth of mecA+ strain; details: compound concentration: 150 uM; cefoxitin: subinhibitory; fluorescent label: DsRed
In short: as §1

SMILES	normalized GFP fluorescence [1]	normalized DsRed fluorescence [2]
CCN(CC)CC(=O)Nc1c(C)cccc1C	0.574	0.76
CC(O)(CC(=O)O)CC(=O)O	0.226	0.945
CN1C(CCl)Nc2cc(Cl)c(S(N)(=O)=O)cc2S1(=O)=O (configuration not stated) [Methyclothiazide]	0.383	0.579
Cc1cc(C(C)(C)C)c(O)c(C)c1CC1=NCCN1 [Oxymetazoline hydrochloride]	0.135	1.28
OC(Cn1cncn1)(Cn1cncn1)c1ccc(F)cc1F	0.417	0.746
C[C@@H]1[C@H](O)[C@@H](C)/C=C/C=C/C=C/C=C/C=C/C=C/C=C/[C@H](O[C@@H]2O[C@H](C)[C@@H](O)[C@H](N)[C@@H]2O)C[C@@H]2O[C@](O)(C[C@@H](O)C[C@@H](O)[C@H](O)CC[C@@H](O)C[C@@H](O)CC(=O)O[C@H]1C)C[C@H](O)[C@H]2C(=O)O	0.269	0.735
CCC[C@H](NC(=O)[C@@H]1[C@H]2CCC[C@H]2CN1C(=O)[C@@H](NC(=O)[C@@H](NC(=O)c1cnccn1)C1CCCCC1)C(C)(C)C)C(=O)C(=O)NC1CC1 [Telaprevir (VX-950)]	0.0337	1.39
CN1CCN2c3ncccc3Cc3ccccc3C2C1 (configuration not stated) [Mirtazapine (Remeron, Avanza)]	0.214	1.07
OCCN1CCN(CCCN2c3ccccc3Sc3ccc(C(F)(F)F)cc32)CC1	0.0603	1.68
O=C(CCBr)N1CCN(C(=O)CCBr)CC1	0.631	0.794
CCN(CC)CCOc1ccc2c(c1)C(=O)c1cc(OCCN(CC)CC)ccc1-2	0.282	0.512
